The results in this text go back to PubChem BioAssay (EPA / NIEHS).

The source made the active and inactive calls. Rule for the calls: active = hit-call score of the fitted dose curve at least 0.9, where 1 is the maximum; inconclusive = response in the unintended direction; inactive = score below 0.9.

Sequence of Estrogen receptor beta (Homo sapiens) (Q92731 whole entry, looked up, the tested form may be a part): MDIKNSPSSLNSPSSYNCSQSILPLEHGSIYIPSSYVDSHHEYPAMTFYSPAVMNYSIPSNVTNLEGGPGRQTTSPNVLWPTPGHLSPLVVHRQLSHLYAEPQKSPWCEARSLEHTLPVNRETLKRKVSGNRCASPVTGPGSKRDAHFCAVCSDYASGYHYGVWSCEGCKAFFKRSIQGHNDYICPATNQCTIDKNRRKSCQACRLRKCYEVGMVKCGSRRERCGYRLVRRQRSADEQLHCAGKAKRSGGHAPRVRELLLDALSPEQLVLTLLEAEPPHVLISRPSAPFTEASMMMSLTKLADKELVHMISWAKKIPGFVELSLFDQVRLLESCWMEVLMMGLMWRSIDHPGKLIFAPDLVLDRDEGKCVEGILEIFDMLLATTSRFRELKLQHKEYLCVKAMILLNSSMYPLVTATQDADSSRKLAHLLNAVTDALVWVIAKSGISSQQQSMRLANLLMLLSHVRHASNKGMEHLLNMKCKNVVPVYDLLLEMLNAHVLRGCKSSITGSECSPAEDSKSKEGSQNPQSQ

In this experiment the target is Estrogen receptor beta (Homo sapiens) (UniProt Q92731). Nature of the experiment: OT_ER_ERbERb_1440: Odyssey Thera (OT) 24-hour HEK293T Protein-Complementation Assay for Estrogen Receptor-beta/-beta Homodimer (AID 2283380).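 Note: scored as signal increase over DMSO baseline for both agonists and antagonists.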 On the procedure:
OT_ER_ERbERb_1440 is a cell-based assay that uses HEK293T, a human kidney cell line, with measurements taken at 24 hours after chemical dosing in a 384-well plate.OT_ER_ERbERb_1440 is one of one assay component(s) measured or calculated from the OT_ER_ERbERb_1440 assay. It is designed to make measurements of protein fragment complementation, a form of binding reporter, as detected with fluorescence intensity signals by Protein-fragment Complementation technology.Data from the assay component OT_ER_ERbERb_1440 was analyzed into 1 assay endpoint. This assay endpoint, OT_ER_ERbERb_1440, was analyzed in the positive analysis fitting direction relative to DMSO as the negative control and baseline of activity. Using a type of binding reporter, measures of receptor for gain-of-signal activity can be used to understand the binding at the pathway-level as they relate to the gene ESR2. Furthermore, this assay endpoint can be referred to as a primary readout, because the performed assay has only produced 1 assay endpoint. To generalize the intended target to other relatable targets, this assay endpoint is annotated to the nuclear receptor intended target family, where the subfamily is steroidal.
Protein-fragment complementation assay, or PCA, is a method for the identification and quantification of protein-protein interactions. In the PCA, the proteins of interest ("bait" and "prey") are each covalently linked to fragments of a third protein (e.g. DHFR, which acts as a "reporter"). Interaction between the bait and the prey proteins brings the fragments of the reporter protein in close proximity to allow them to form a functional reporter protein whose activity can be measured. The OT ER beta / ER beta assay is a homodimer PCA of the ligand binding domain (LBD; amino acids 310-547) of human ER beta stably expressed in HEK293T cells. […] Cells are fixed in 4 percent formaldehyde and stained with Draq5 (BioStatus) to identify cells prior to signal detection. Fluorescent signal in the basal state of the assay is very low and is primarily punctuate and cytoplasmic. Modulation of this assay is quantified as an increase in mean fluorescence intensity in the nucleus (for agonists) or in the nucleus and cytoplasm (antagonists) relative to vehicle controls, and can be quantified on a high content imaging device or a laser scanning cytometer. The latter instrument is favored for this assay because of the rapid mode of data acquisition, the ability to acquire data from the entire cell population in a well (as opposed to a fraction of the well on the high content devices) and the larger dynamic range typically achieved with this instrument. To assess sensitivity of the ER beta/ER beta LBD assay to ligand, cells were treated with the ER agonist 17- beta-estradiol (E2) in 10-point concentration- response format for 24 hours and monitored response on a laser scanning plate cytometer (Acumen eX3; TTP Lab Tech).
As to `CCOP(=O)(OCC)Oc1nc(Cl)c(Cl)cc1Cl`, the compound was called inactive.
Same read-out and setting: the entry for `CCNP(=S)(OC)O/C(C)=C/C(=O)OC(C)C` (stereo not given) is “inactive”; for `COCC(=O)N(c1c(C)cccc1C)C(C)C(=O)OC` (stereo not given) it is “inactive”; for `O=C(O)c1c(Cl)ccc2cc(Cl)cnc12` it is “inactive”.
The same measure, in the same setting: the entry for `CNC(=O)N(C)c1nnc(C(C)(C)C)s1` is “inactive”; for `COP(=S)(OC)SCn1nnc2ccccc2c1=O` it is “inactive”; for `CC1(C)C(C(=O)OC(C#N)c2cccc(Oc3ccccc3)c2)C1(C)C` (stereo not given) it is “inactive”.
The same measure, in the same setting: the value for `CC(C)Oc1cccc(NC(=O)c2ccccc2C(F)(F)F)c1` was “inactive”.
On to `Cc1c(COC(=O)[C@@H]2[C@H](/C=C(\Cl)C(F)(F)F)C2(C)C)cccc1-c1ccccc1`, for which the call was inactive.
Still for that read-out and setting: the value for `CCN(CC)C(=O)C(C)Oc1cccc2ccccc12` (stereo not given) was “inactive”; that for `C=C(C)CN(CC)c1c([N+](=O)[O-])cc(C(F)(F)F)cc1[N+](=O)[O-]` was “inactive”.
On the same count and under the same terms, the value for `Nc1cnn(-c2ccccc2)c(=O)c1Cl` was “inactive”; that for `COC(=O)N(C(=O)N1CO[C@@]2(C(=O)OC)Cc3cc(Cl)ccc3C2=N1)c1ccc(OC(F)(F)F)cc1` was “inactive”.
Still for that read-out and setting: the value for `Cn1c(-c2ccccc2)cc(-c2ccccc2)[n+]1C` was “inactive”; that for `COCc1cnc(C2=NC(C)(C(C)C)C(=O)N2)c(C(=O)O)c1` (stereo not given) was “inactive”.
Regarding `CC1(C)C(C=C(Cl)Cl)C1C(=O)OC(C#N)c1cccc(Oc2ccccc2)c1` (stereo not given), the compound was called inactive.
On the same count and under the same terms, the entry for `O=C1C2CC=CCC2C(=O)N1SC(Cl)(Cl)Cl` (stereo not given) is “inactive”.
Still for that read-out and setting: the entry for `O=c1n(Cl)c(=O)n(Cl)c(=O)n1Cl` is “inactive”.
Take `Nc1c(Cl)c(Cl)nc(C(=O)O)c1Cl`: the compound was called inactive.
The same measure, in the same setting: the entry for `CC(C)(C)C(=O)C(Oc1ccc(Cl)cc1)n1cncn1` (stereo not given) is “inactive”; for `CCOc1cc(C(C)(C)C)ccc1C1COC(c2c(F)cccc2F)=N1` (stereo not given) it is “inactive”; for `CC1(C)CON(Cc2ccccc2Cl)C1=O` it is “inactive”.
As a reminder, the AC50 is the concentration giving half of the maximal activity seen. Regarding `CCN(CC)c1nc(C)cc(OP(=S)(OC)OC)n1`, the half-maximal activity concentration (AC50) is 50 µM (active).
Still for that read-out and setting: the value for `CSC(=O)c1c(C(F)F)nc(C(F)(F)F)c(C(=O)SC)c1CC(C)C` was 21.5 µM (active).
Regarding `COC(=O)c1c(C(F)F)nc(C(F)(F)F)c(C2=NCCS2)c1CC(C)C`, the AC50 is 43.7 µM (active).
Turning to `COC(=O)NC(=S)Nc1ccccc1NC(=S)NC(=O)OC`, the compound was classed as inactive.
Still for that read-out and setting: the value for `CCCCOCN(C(=O)CCl)c1c(CC)cccc1CC` was “inactive”.
Same read-out and setting: the entry for `COc1ccc(-c2ccccc2)cc1NNC(=O)OC(C)C` is “inactive”.
Turning to `COC(=O)NS(=O)(=O)c1ccc(N)cc1`, the compound was called inactive.
On the same count and under the same terms, the value for `O=C(Nc1ccccc1-c1ccc(Cl)cc1)c1cccnc1Cl` was “inactive”; that for `Cc1nc(N(C)C)nc(OC(=O)N(C)C)c1C` was “inactive”; that for `C=CCOC(=O)C(C)(C)OC(=O)c1cc(-n2c(=O)cc(C(F)(F)F)n(C)c2=O)ccc1Cl` was “inactive”.
The same measure, in the same setting: the value for `Cc1ccc(N=CN(C)C=Nc2ccc(C)cc2C)c(C)c1` was “inactive”; that for `Clc1nc(Cl)nc(Nc2ccccc2Cl)n1` was “inactive”; that for `CCSC(=O)N1CCCCCC1` was “inactive”.
Turning to `Nc1c(Cl)c(F)nc(OCC(=O)O)c1Cl`, the compound was called inactive.
On the same count and under the same terms, the entry for `COc1cc(OC)nc(NC(=O)NS(=O)(=O)c2ncccc2OCC(F)(F)F)n1` is “inactive”; for `N#Cc1c(Cl)cccc1Cl` it is “inactive”; for `Cc1cnc(C2=NC(C)(C(C)C)C(=O)N2)c(C(=O)O)c1` (stereo not given) it is “inactive”.
The same measure, in the same setting: the entry for `CCCN(CC)CC1COC2(CCC(C(C)(C)C)CC2)O1` (stereo not given) is “inactive”.
